Several values for one entry are separate records, joined by “and”; a condition that tells them apart may be missing. Equal entries are not always repeated. Inconclusive results are not listed. A number with no mark means an inactive call. The call rests on the fitted dose curve; in most records, active means well fitted activation curve with a large enough effect in the signal ratio; inconclusive means small, poorly fitted or top-dose-only effect, or a change in a side signal; inactive means flat fitted curve, though single readings scatter; the % refers to the signal ratio.
Test: qHTS assay for small molecule activators of the nuclear factor-kappa B (NF-kB) signaling pathway (AID 651749); further: series mostly up to about 77 µM; % of control where 0% means no effect
Details: NF-kB-bla ME-180 cells, beta-lactamase FRET ratio, 16 h; active compounds read high
Excerpt: National Center for Advancing Translational Sciences [NCATS] NIH Chemical Genomics Center [NCGC] U.S. Environmental Protection Agency [EPA] National Institutes of Environmental Health Sciences [NIEHS] National Toxicology Program [NTP] Assay Overview: Transcription factors and their stimulated target gene expression play pivotal roles across many cellular processes including responses to environmental stimuli. Proper regulation of associated pathways is critical to maintain cell health and function. Constitutive activation of transcription factor pathways has been implicated in tumors as it may block cellular functions such as apoptosis and lead to invasion and metastasis. One important transcription factor that stimulates gene expression in response to cytokines, UV radiation, and other stimuli is nuclear factor-kappa B (NF-kB). To measure activation of the NF-kB pathway, the NF-kB-bla ME-180 cell line stably expressed beta-lactamase reporter gene under the regulation of a NF-kB response element was obtained from Invitrogen. This assay allows measurement of the NF-kB pathway activity induced by compounds in a ME-180 cell line. This system quantitates NF-kB activity using a FRET-based assay system where beta-lactamase expression disrupts FRET, allowing for fluorescent measurement of activity.
Assay Protocol Summary: For toxicology screening, 2,000 cells in 5 uL/well were dispensed into black, clear-bottom 1536-well plates using a Multidrop Combi (Thermo Scientific) dispenser. Following transfer of 23 nL compound or DMSO vehicle by a pin tool, the plates were incubated 16 hr at 37C and 5% CO2.

Compound	activation
C[C@]12CCC(=O)C[C@@H]1CC[C@@H]1[C@@H]2CC[C@]2(C)[C@@H](O)CC[C@@H]12	1.2% and 0.597%
O=C1C=CC(=O)C=C1	-1.25%
O=C1CCO1	-0.561%
O=[N+]([O-])c1ccccc1	-0.285% and -0.296%
O=C/C=C/c1ccccc1	-1.46% and -0.692%
S=C=S	-0.146%
COC1=CC(=O)O[C@@H](/C=C/c2ccccc2)C1	-0.734%
NNC(N)=O	-0.594%
O=Cc1ccco1	-0.614%
O=[N+]([O-])C(Br)(CO)CO	-3.37%
C[C@H]1CCC[C@H](O)CCCCCc2cc(O)cc(O)c2C(=O)O1	-0.26%
CCOC(=O)c1ccccc1C(=O)OCC	1.25% and 1.36% and -0.459%
O=[N+]([O-])c1ccc(F)c([N+](=O)[O-])c1	-0.0445%
O=C1C[C@@H]2OCC=C3CN4CC[C@]56c7ccccc7N1[C@H]5[C@H]2[C@H]3C[C@H]46	-1.87%
N#CN	0.422%
[O]=[Cr](=[O])([OH])[O][Cr](=[O])(=[O])[OH]	1.49% and -0.838% and 3.86%

Compound	activation
Oc1cc(Cl)c(Cl)cc1Cl	1.51% and -0.218%
Clc1ccccc1Cl	-0.0325%
[O]=[Cd]	-0.74%
O=C1C2CC=CCC2C(=O)N1SC(Cl)(Cl)Cl (stereo unspecified)	-2.11%
CCOP(=O)(OCC)O/C(=C/Cl)c1ccc(Cl)cc1Cl	-2.44% and -1.58%
C=CCN=C=S	-1.41%
CC(C)(C)c1cc(O)ccc1O	-2.1% and -2.15% and -3.27%
COCC(C)N(C(=O)CCl)c1c(C)csc1C (stereo unspecified)	-2.83%
ClC(Cl)(Cl)Cl	2.09% and -0.921%
ClC1C(Cl)C(Cl)C(Cl)C(Cl)C1Cl (stereo unspecified)	-1.15% [middle of 4 runs]
ClC=C(Cl)Cl	-0.987% and 0.875%
CCCCCCCCOC(=O)c1ccccc1C(=O)OCCCCCCCC	-1.07% and -0.62%
O=C(O)c1cc[c]([Hg][Cl])cc1	4.33%
ClCC1CO1 (stereo unspecified)	0.581%
C#CCN1CC(=O)N(COC(=O)C2C(C=C(C)C)C2(C)C)C1=O (stereo unspecified)	1.36%
